The values that follow come from the supplement of paper PMC10105736.

Values without a mark were called inactive.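 How the source made its calls: active = MAPPIT score above the 99th percentile of random reference set scores in the same batch; inactive = at or below it.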

Holding throughout (assay): MAPPIT interaction score (arbitrary units); higher = stronger binary interaction signal, active = hit call of the paper
One experiment deals with AP-1mu. To be noted: MAPPIT configuration: N-C; pair source set: screen_4. Here is the method:
(§1)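 MAPPIT in HEK293T cells: Drosophila bait and prey ORFs (from the FlyBi ORF collection) were co-transfected in quadruplicate, with two wells stimulated by erythropoietin. Interaction-dependent JAK-STAT activation was read out with a STAT-responsive firefly luciferase reporter. Positive calls use the 99th percentile of random reference set (RRS) scores within each batch […]. Batches Dvs01 and Dvs02 used the N-N configuration and Dvs04 the N-C configuration. Pairs come from FlyBi screens, CuraGen, DPiM, Finley Y2H, Lit-BM-16, Lit-BS-16 and RRS.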

Another experiment deals with Acp1. The conditions noted are these: pair source set: RRS. As to the method:
as §1

The target in a further experiment is ATPsynF. The conditions noted are these: MAPPIT configuration: N-N; pair source set: DPIM. As to the method: as §1
For another experiment, the target named is ATPsyndelta. To be noted: MAPPIT configuration: N-C; pair source set: screen_4. As to the method:
as §1

For another experiment, the target named is CG15572. The conditions noted are these: MAPPIT configuration: N-C; pair source set: screen_4. As to the method: as §1
Another experiment addresses CG42659. The conditions noted are these: MAPPIT configuration: N-C; pair source set: screen_3. Here is the method:
as §1

The target in a further experiment is Polr3E. To be noted: MAPPIT configuration: N-C; pair source set: screen_4. Here is the method:
as §1

For another experiment, the target named is ATPsyngamma. To be noted: MAPPIT configuration: N-N; pair source set: DPIM. As to the method:
as §1

The target of a further experiment is AP-2alpha. The conditions noted are these: MAPPIT configuration: N-N; pair source set: DPIM. As to the method:
as §1

A further experiment concerns the target CG9667. The conditions noted are these: MAPPIT configuration: N-N; pair source set: DPIM. Here is the method: as §1
The target in another experiment is CG17377. The conditions noted are these: MAPPIT configuration: N-C; pair source set: screen_4. Here is the method:
as §1

Another experiment has as its target Mst87F. To be noted: MAPPIT configuration: N-N; pair source set: screen_2. As to the method:
as §1

The target of the next experiment is lawc. To be noted: MAPPIT configuration: N-C; pair source set: screen_3. As to the method:
as §1

The next experiment addresses ATPsynC. The conditions noted are these: MAPPIT configuration: N-C; pair source set: screen_3. Here is the method:
as §1
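Further: HEK293T cells with Epo stimulation, STAT-responsive firefly luciferase reporter, fold induction versus unstimulated cells divided by the larger fold induction of two negative controls lacking either bait or prey.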

B1: Cp38 (protein)
chain: MTRSTYIWALAACLIACASANYGSSQGYGPESGSGASDGGADAASAAAAAAGGAGGAGGEYGGANAGAGALESGADAAGVAQAGQSSYGSDQNIPYKPVNTKGNTLTSSITYPQNKGEILIHRPAPIIVKRPPTKVLVNHPPLVVKPAPVVLHKPPAIVLRKVYVKHHPRRVKVEPVFVNVVKPPAEKYFVNENKQGYGQGSQSHGHGHGHGGHGHGHSGHGHGGHGAGPHGPGPHDGGRALPAYASGADSAAASAGYQLLQSGNQGLSALANIAGEREGPYGPAPSHQHYSAGPAGHGGYAAPAY
For the molecule B1, the MAPPIT interaction score in the experiment with AP-1mu was 0.503.

B2: spir (protein)
chain: MTEHQAEEQADTPPTKVKATPTPTPSGKFKDAKEDAFLSTSPDSANGDAQHKLPADQLAMSSSAHPQQAGQARPLILQAFHRCSSPEQCVTLHDILDSFKAPLSEDQAWALIHQFAGLYHQVAVQAHTCAADYEAALPTGFELHFHRDGSVHFSGPDQLTPKEQLQQEQIPLPPQHDVIVDQPDHSASSSGDSSVINRAFDNSNHHHHHQHHHPPLVVSHRKIISELAEIVYTALDYNLPEDEECQVSQELENLFNFMTADETDDDCIDEGIDEGDKRWDDESEEERNDTKELEHIIETCRNHIKTTLPENHYRAVCRALVTETIELRVFLQQVLNNEAGAEKLIKASESSATTQQELAKLGFNDWARFWVQVIDELRRGVRLKKSNHERTPIEYELTPYEILMGDIRAKKYQLRKVMVNGDIPPRVKKDAHAMILEFIRSRPPLKKASDRQLGPPRMCEPSPREQLMESIRKGKELKQITPPEAPTLRERVLPSANSTLSRSRQRLIKVDFSKFQDDDLFYDENSISSSHSTAATHQHHPHFAEMHRCSQPKMPPYPFGGYMVPSQARQDCRETASLMRPRRTMEPAKQVPPPEEPSFTKDEYHKFYDTALESYDLATQCESRRASLRRHTIVGCQSNLDETHSMPPTRPESRQSDDVSKETPKRSPAEQTHPSDEGSSTSSLGPWNKSFMDKQTWMERGDDRLSVTLAEIVHIRSVMTKAELEGLPMDVRVKEDVEKRRVCFLCLRTRFSFFGPWGIQCKLCQRTVCAKCYTKMRIPSEHFRNVPLVLISPSLLSSPASSSTPSPSHHAQQAHSSSTGNIMDDQFPKSLIERLLRSESDRKTRSTVGSAPSSPKHQRSNMSTPGISVGPGASSSSAAATGQAVEALHDQATMSSSYSAAMRPSGVHQQQKQHYNNAMSRSMEGPRSLPVHSPAYRPLSNNSTLERKSRFSRGFNLFSSGSHLAQTQEQKENLRGEQVTVCNDCQGLVNEITSSVKQKRSSARNRTIQNLTLDLTPVWK
As for B2, the MAPPIT interaction score with Acp1 (MAPPIT configuration: N-C) was -0.762; with Acp1 (MAPPIT configuration: N-N), 0.149.

B3: ATPsynCF6 (protein)
chain: MLSQSLLSGMRVLRTEARRNFGIVAPALNKASDPIQQLFLDKVREYKQKSAGGKLVDSNPDIERELKTELDRVAKQFGSDGKTDMLKFPEFQFPDVKVDPITQAPQ
As to B3, the MAPPIT interaction score with ATPsynF is -0.221.

B4: Crk (protein)
chain: MDTFDVSDRNSWYFGPMSRQDATEVLMNERERGVFLVRDSNSIAGDYVLCVREDTKVSNYIINKVQQQDQIVYRIGDQSFDNLPKLLTFYTLHYLDTTPLKRPACRRVEKVIGKFDFVGSDQDDLPFQRGEVLTIVRKDEDQWWTARNSSGKIGQIPVPYIQQYDDYMDEDAIDKNEPSISGSSNVFESTLKRTDLNRKLPAYARVKQSRVPNAYDKTALKLEIGDIIKVTKTNINGQWEGELNGKNGHFPFTHVEFVDDCDLSKNSTEIC
B4: the MAPPIT interaction score with ATPsyndelta was 2.72; with CG15572 it was 0.475; with CG42659, 0.17; with Polr3E, 2.44.

B5: CycA (protein)
chain: MASFQIHQDMSNKENPGIKIPAGVKNTKQPLAVIGGKAEKNALAPRANFAVLNGNNNVPRPAGKVQVFRDVRNLNVDENVEYGAKKSNVVPVVEQFKTFSVYEDNNDTQVAPSGKSLASLVDKENHDVKFGAGQKELVDYDLDSTPMSVTDVQSPMSVDRSILGVIQSSDISVGTETGVSPTGRVKELPPRNDRQRFLEVVQYQMDILEYFRESEKKHRPKPLYMRRQKDISHNMRSILIDWLVEVSEEYKLDTETLYLSVFYLDRFLSQMAVVRSKLQLVGTAAMYIAAKYEEIYPPEVGEFVFLTDDSYTKAQVLRMEQVILKILSFDLCTPTAYVFINTYAVLCDMPEKLKYMTLYISELSLMEGETYLQYLPSLMSSASVALARHILGMEMWTPRLEEITTYKLEDLKTVVLHLCHTHKTAKELNTQAMREKYNRDTYKKVAMMESVEMSKDDFDQLCEAYNCKQKEDEHQQPDINTKSNVNLFYKF
As for B5, in the experiment with ATPsyngamma, the MAPPIT interaction score is 1.52.

B6: CG10417 (protein)
chain: MGAYLSHPKTDKTSTDQFNELLAVGASSMQGWRNSQEDAHNSILNFDNNTSFFAVYDGHGGAEVAQYCADKLPHFLKNLETYKNGQFEVALKEAFLGFDKTLLDPSIVSILKILAGEHNFVDAEADDYEEEDLAELQEESNLPLNEVLEKYKGLPQKKDLDLKSSDHKENFKMRSPYFRGRRAAALAAEATNKAVMDPSAKPDGSSTSAAAAAAALSADGVANSRNPSNVVNPMAGADSNTTTSINDLSTKNAALKDDSVNDQNEGSNGTDFKHTLVSSSNKKLFATGSNDMTELNQSSKNEFTNSSTSKEFERNINSSQDDEFTDDDADYEENDNVKSPDTSSAESSDCTENDDDGDEDGNEDSDEEETDEDQMANDNFCANMIEEPGKDSGCTAVVCLLQGRDLYVANAGDSRCVISRSGQAIEMSIDHKPEDDEEASRIIKAGGRVTLDGRVNGGLNLSRALGDHAYKTNVTLPAEEQMISALPDIKKLIITPEDEFMVLACDGIWNYMSSEEVVEFVRCRLKDNKKLSTICEELFDNCLAPNTMGDGTGCDNMTAVIVQFKKKLQELQSTIPPNQTEDKLLKTSENVSHSLNDQSASKRCASQNADADDEILEKNNSKRLKTDLEQENIKDRTPSPSNQNEDPTQKAIKEVTIIVSSS
Turning to B6, the MAPPIT interaction score in the experiment with AP-2alpha is 0.508; with CG9667, 0.00387.

B7: spin (protein)
chain: MSLKHQKQSYQPLPTAAAMDNPAMIQSSGSSGSSSSEEGGSREDVANLSPLGLPTTYSSQQLMPSDTDSMEEERHRLRPHHHHHHPLGEHHHIPGIPPSAVVPSRLSSVGRSQWFTVTVLCFVNLINYMDRFTIAGVLTDVRNDFDIGNDSAGLLQTVFVISYMVCAPIFGYLGDRYSRPWIMAVGVGLWSTTTLLGSFMKQFGWFIAFRALVGIGEASYSTIAPTIISDLFVHDMRSKMLALFYFAIPVGSGLGYIVGSKTAHLANDWRWALRVTPILGIVAVFLILLIKDPVRGHSEGSHNLEATTYKQDIKALVRNRSFMLSTAGFTCVAFVAGALAWWGPSFIYLGMKMQPGNENIVQDDVAFNFGVITMLAGLLGVPLGSFLSQYLVKRYPTADPVICAFGLLVSAPLLTGACLLVNSNSVGTYALIFFGQLALNLNWAIVADILLYVVVPTRRSTAEAFQILISHALGDAGSPYLVGAISEAIMKHLHKNPSDSGLTTELRSMSQVAGSAISNATQVIAEATTSLMETARSSASQEYSDVEQFEGLQYALFSTSFVEVLGGIFFIFTACFIIKDKYNATRGLQDATAQQQQRDERGQIA
Consider B7, for which the MAPPIT interaction score in the experiment with AP-1mu was 2.01; with CG17377, 1.62; with Mst87F, 2.13; with lawc, 1.7.

B8: stas (protein)
chain: MSYCSGVAISADEGITMRNGRAKALQEHSPDQVATPLLPQVPPQEQQDLNPQQQQQQQQQQQATPQKQAMSADEKKATKKSLVIVAGIFVASLVTMCYVYAIFPELNASEKQHLKIPRDIQDAKMLAKVLDRYKDMYYFEVMFGVVVAYVFLQTFAIPGSLFLSILLGFLYKFPIALFLICFCSALGATLCYTLSNLVGRRLIRHFWPKKTSEWSKHVEEYRDSLFNYMLFLRMTPILPNWFINLASPVIGVPLHIFALGTFCGVAPPSVIAIQAGKTLQKMTSSSEAFSWTSMGILMACACASLLPGLLKNKFKHKKEA
In the case of B8, in the experiment with ATPsynC, the MAPPIT interaction score was 0.0375.
